This note sets out measurements from PubChem BioAssay AID2314 (National Center for Advancing Translational Sciences (NCATS), 2010).

Out of some 300,000 compounds screened, about 37,000 (12%) were called active. Many of the other results were omitted from the sample, so actives are more common in it than they were. Unmarked numbers belong to inactive results. Rule as the data show it: active = max response mostly above about 13% (no sharp cut-off); inactive = mostly below about 14%.

A short description of the experiment: Cycloheximide Counterscreen for Small Molecule Inhibitors of Shiga Toxin. Also: read at 38.3 µM for the half of the compounds with a filed dose; 0% is about no effect. To be noted: cell reporter, cycloheximide protein synthesis inhibition counterscreen; active compounds read high.
For `CCn1c(SCC(=O)Nc2nccs2)nnc1-c1ccco1`, the max response is -4.57%.

Take `COc1ccc(CCNC2=C(Cl)C(=O)N(Cc3ccccc3)C2=O)cc1OC`: the max response is 5.5%. With `O=C(O)c1ccc(OCC2CCCO2)cc1` (centres undefined), the max response is -2.17%. As to `Cc1ccc(Nc2ccccc2N)cc1`, the max response was 33.2% (active). With `O=[N+]([O-])c1cc(C(F)(F)F)ccc1NCCc1ccncc1`, the max response was 9.83%.

On to `COC(=O)c1ccc(C(=O)NC2CC(C)(C)Cc3c2cnn3-c2ccc(F)cc2)nc1` (centres undefined), for which the max response is 24.5% (active). To `CCC(C)(C)NC(=O)CN(C(=O)C(=O)Nc1ccc2c(c1)OCCO2)C(C)(C)CC` belongs -5.87%. As for `COc1cc(CNCCN(C)C)ccc1OCc1c(F)cccc1Cl`, the max response was -2.65%.

As for `O=C(/C=C/c1ccccc1[N+](=O)[O-])OC1CCCCC1=O` (centres undefined), the max response is -0.626%. For `COc1cccc(-n2c(=S)[nH]c3c(oc4ccccc43)c2=O)c1`, the max response was 18.5% (active).

Regarding `O=C(COc1ccc2c(c1)CCC2)N1CCN(c2ccc(F)cc2)CC1`, the max response is -1.09%. The figure for `COc1cc(NC(=O)COc2ccccc2Cl)ccc1NC(=O)C(C)C` is 0.487%; for `O=C(CSc1ccc(-c2ccccn2)nn1)Nc1ccccc1` it is 20% (active). For `Cc1c(C(=O)Nc2cccc(Cl)c2)cn2c(nc3ccccc32)c1C#N`, the max response was -2.2%. Take `CCN(CC)CCN1C(=O)C(=O)/C(=C(/O)c2ccccc2)C1c1ccccc1F` (centres undefined): the max response was -1.86%. To `Cc1cccc(/C=N/NC(=O)CNc2cccc3ccccc23)n1` belongs 45.5% (active); to `Cn1c(=O)[nH]c(=O)c2c1nc(Br)n2CCCCSc1nc2ccccc2o1`, -4.25%; to `CCOC(=O)N1CCN(CCC(=O)Nc2ccccc2)CC1`, -2.64%.

As to `CC(C)C(=O)Nc1cccc(C(=O)Nc2ccc3c(c2)OCO3)c1`, the max response is 58.7% (active). In the case of `Cc1ccc(NC(=O)CNCc2ccccn2)cc1S(=O)(=O)N(C)C`, the max response was 19.5%. As for `Cc1ccccc1NC(=O)c1ccc(COc2ccc3c(C)cc(=O)oc3c2)cc1`, the max response is -0.998%. The figure for `Cc1c(NC(=O)c2cccnc2)c(=O)n(-c2ccccc2)n1C` is -2.61%. With `O=C(/C=C/Nc1ccccc1OC(F)(F)F)C(F)(F)F`, the max response was -2.95%. Turning to `Cc1nn(C)cc1/C=C1\CCC/C(=C\c2cn(C)nc2C)C1=O`, the max response is 18.2% (active). To `COc1ccc(C2=NN(C(=O)CCC(=O)O)C(c3cccs3)C2)cc1OC` (centres undefined) belongs -1.52%; to `O=C(NNS(=O)(=O)c1ccccc1)c1cnn(-c2ccc(Cl)cc2)c1C(F)(F)F`, 1.19%.

With `O=c1[nH]c(CSc2ccccc2)nc2c1oc1ccccc12`, the max response was -1.34%. In the case of `CCOc1ccccc1NS(=O)(=O)c1cc2c3c(c1)C(C)C(=O)N3CCC2` (centres undefined), the max response is -3.18%. The figure for `O=C1[C@@H]2C(c3cccnc3)=NO[C@@H]2C(=O)N1c1ccc(Cl)cc1Cl` is -1.88%. On to `NS(=O)(=O)c1ccc(CCNC(=O)CNC(=O)Cc2ccccc2)cc1`, for which the max response was 4.6%. To `Cc1cc2nc(SCCN3CCOCC3)[nH]c2cc1C` belongs 32.3% (active); to `Cc1c(CCO)c(=O)[nH]n1C(=O)c1c(F)cccc1F`, 17%. With `O=C(CCc1ccccc1)NCCc1cccs1`, the max response was 36.1% (active). On to `COc1cccc(NC(=O)Nc2nnc(N3CCCCC3C)s2)c1` (centres undefined), for which the max response is 43.6% (active).

`Cc1ccc(NC(=S)NC(NC(=O)Cc2cccc3ccccc23)C(Cl)(Cl)Cl)cc1` (centres undefined): the max response is -3%. Consider `COc1cc(NC(=O)CN(C)S(=O)(=O)c2ccc3nc(C)sc3c2)cc(OC)c1`, for which the max response is -1.04%. Take `Cc1ccc2[nH]c(=O)c(CN3CCCCC3)c(-c3ccccc3)c2c1`: the max response was -4.55%.

`Cc1c(C(=O)N/N=C/c2ccccc2)[nH]c2c([N+](=O)[O-])cccc12`: the max response was 1.12%. With `COC(=O)COc1ccc2c(=O)c(Oc3ccccc3Br)coc2c1`, the max response was 1.67%. For `O=C(c1ccc(Cl)c(S(=O)(=O)N2CCCCC2)c1)N1CCCCCC1`, the max response was -2.78%. Turning to `CCOC(=O)c1cc2n(c1N)-c1ccccc1C2=O`, the max response is 16.1% (active). With `O=c1c(Cl)c(NC2CC2)cnn1-c1ccccc1`, the max response is 31.2% (active). The figure for `CC(=NCc1ccco1)C1=C(O)c2ccccc2C1=O` is 24.6%; for `COc1ccc(-n2c(O)c(C(C)=Nc3ccc4c(c3)CCC4)c(=O)[nH]c2=O)cc1` it is -1.73%.

Take `COc1cccc(CNc2nc3nc4c(c(=O)n3[nH]2)CCC4)c1`: the max response was -3.21%.

For the compound `Cc1noc(C)c1COc1cccc(C(=O)Nc2cccnc2)c1`, the max response is -2.49%.

As for `CC(Oc1ccccc1)C(=O)Nc1c2c(nn1-c1ccccc1)CS(=O)C2` (centres undefined), the max response was -2.14%. On to `COc1ccc(-c2cn(-c3ccc(C)cc3)c(=O)n2CC(=O)Nc2ccc(OC)c(OC)c2)cc1`, for which the max response was 12.3%. As to `COc1ccc(CC(NC(C)=O)C(=O)NC2CCN(C(=O)c3ccc(Cl)cc3)CC2)cc1` (centres undefined), the max response is -8.8%. On to `O=C(O)c1cccc(N=NN2CCCCCC2)c1`, for which the max response is 69.7% (active). Consider `CC(C)(C)c1ccc(CN2C(=O)c3ccccc3S2(=O)=O)cc1`, for which the max response is 17.5% (active). As to `CCOC(=O)CNc1nc2ccccc2n2c(C)nnc12`, the max response is 7.6%. To `CCc1nn(CCCC(=O)Nc2ccc(C)c(C)c2)c(=O)c2cc3occc3n12` belongs 0.415%. As for `CCOC(=O)c1cnc(-n2nc(C)cc2C)nc1NNc1cc(C)nc(-c2ccccc2)n1`, the max response is -1.88%.

As to `CCCc1nnc(NC(=O)c2cc(OC)cc(OC)c2)s1`, the max response was 8.3%. For `COc1ccc(S(=O)(=O)N2CCN(c3ncnc4c(-c5ccccc5)nsc34)CC2)cc1`, the max response was -2.92%.

Regarding `Cc1ccc(C)c(OCCC(=O)OCC(=O)N2CCN(c3ccccc3)CC2)c1`, the max response was -1.98%. Consider `CCOC(=O)C1(CC2CCCCO2)CCN(Cc2nc(-c3cccs3)oc2C)CC1` (centres undefined), for which the max response was -1.4%. For `N#Cc1c(N2CCCCC2)nc(N)c2c(N)nc(SCC(=O)O)cc12`, the max response is -0.559%.

For `C=CCn1c(SCC(=O)NCC2CCCO2)nc2sc(C)c(C)c2c1=O` (centres undefined), the max response is -2.05%. Turning to `COc1cc(CCC(=O)Nc2ccncc2Cl)cc(OC)c1OC`, the max response is -2.42%. Turning to `O=C1C(=O)N(c2ccccc2)c2ccccc21`, the max response was -2.88%. `COCCNC(=O)/C(C#N)=C/c1nc(N(C)C)n(-c2ccc(F)cc2)c1Cl`: the max response is 6.45%. In the case of `Cc1ccc(C)c(NC(=O)c2cc(-c3cc(C)cc(C)c3O)n[nH]2)c1`, the max response was 5.99%.

Take `O=C1CSc2ccc(S(=O)(=O)NCc3ccccc3)cc2N1`: the max response was 7.11%. Regarding `O=C(Nc1cccnc1)c1cc([N+](=O)[O-])ccc1Cl`, the max response is -2.56%. The figure for `CCOCCCNC(=O)c1cn(CC(C)C)c(=O)c2c1c1ccccc1n2C` is 1.59%; for `Cc1cc(Nc2ccc(N3CCOCC3)cc2)c2cccc(C)c2n1` it is -1.97%; for `O=C(NC(c1ccccc1)c1ccccc1)N1CCN(CCO)CC1` it is -1.21%. As to `CCN1CCN(CCNC(=O)c2ccc(/C=C3/Sc4ccccc4N(Cc4cccc(C)c4)C3=O)cc2)CC1`, the max response is -11.9%. As to `CCN1C(=O)c2cccc3c(S(=O)(=O)Nc4ccccc4O)ccc1c23`, the max response is 9.32%. To `O=C(O)Cn1c(Cc2ccccc2)nc2ccccc21` belongs 1.69%.

As for `COc1ccc2nc(/N=C(\N)NC(=O)Nc3ccccc3)nc(C)c2c1`, the max response is 21.4% (active). On to `CC(C)Oc1ccc(/C=N/NC(=O)c2nnn(-c3nonc3N)c2CN(C)C2CCCCC2)cc1`, for which the max response is -0.539%. With `COC(=O)c1ccc(NC(=O)CSc2nnc(-c3ccncc3)n2C)cc1`, the max response was 0.526%. On to `Cc1ccc(O)c(CNc2nc3ccccc3[nH]2)c1`, for which the max response is 19.7% (active). Consider `COc1cccc(N2CCN(c3ccc4nnc(CCC(=O)N5CCN(C)CC5)n4n3)CC2)c1`, for which the max response was -3.61%. Take `Cc1ccc(NC(=S)N(CCN2CCCCC2)Cc2ccco2)cc1C`: the max response is 6.6%. As to `CC(=O)N1CCN(C(=O)C2(NC(=O)Nc3ccc(C)cc3)CCCCC2)CC1`, the max response was 6.9%.

For `CCc1ccc(-c2cc(C(=O)NCc3ccco3)c3ccccc3n2)s1`, the max response was 14.1%. To `CNS(=O)(=O)c1cccc(C(=O)NCC2CCCCC2)c1` belongs -3.55%; to `CCOC(=O)c1c(S(=O)(=O)Nc2cccc(Cl)c2)c(C)n(C)c1C`, 5.3%.

For the compound `COc1cc(/C=N\Nc2nc(-c3cccs3)c(NC(C)=O)s2)ccc1O`, the max response is 17.1% (active). On to `CC(C)OCCCNC(=O)CNC(=O)c1cccs1`, for which the max response is -3.03%. Take `O=C(NCCN1CCOCC1)c1ccc(/C=C2\Sc3ccccc3N(Cc3ccc(F)cc3)C2=O)cc1`: the max response was 11.1%.

On to `Cc1ccccc1C(=O)OC1OC(=O)C(Cl)=C1Nc1ccccc1` (centres undefined), for which the max response was 0.412%. Consider `Cc1cc(C)c([N+](=O)[O-])cc1-c1ccc(/C=N/NC(=O)c2nonc2N)o1`, for which the max response was 8.92%. The figure for `Cc1cc(/C=C2/SC(=O)N(CC(=O)OC(C)C)C2=O)c(C)n1C` is 44% (active); for `Cc1ccc(-c2cc(C(=O)N/N=C/C=C/c3ccccc3)n[nH]2)o1` it is -1.74%; for `CC1Cc2ccccc2N1C(=O)CSc1nc2ccccc2o1` (centres undefined) it is 42.4% (active). As for `Cc1ccc(S(=O)(=O)N(C)CC(=O)NCCc2c[nH]c3ccccc23)cc1`, the max response was 0.209%. The figure for `COC(=O)c1sccc1NS(=O)(=O)c1ccc(F)cc1F` is -6.38%; for `C/C(=C\C(=O)c1ccc(Br)cc1)N1CCCCC1` it is -3.58%. `Clc1ccc(Nc2nc(-c3cccs3)cs2)nc1`: the max response was 37.5% (active).
